Bioassay records as filed in PubChem BioAssay.
HCV inhibitor: blocks hepatitis C virus | hit rate 3.4% among 340,000 | Potency, µM (titrated, usually from 41.8 µM), for inactives: at the highest dose activity change, negative = inhibition, most hits filed as inhibitors | Huh7.5.1 HCVcc-Cre infection, luciferase reporter, 44 h | AID 651820
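HCVcc-Cre virus at an moi near 0.5 was added right after compound to cells cultured 4 h from seeding (1,000 cells/well). Luciferase activity was determined 44 h later, 15 min after substrate addition at RT.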
Pf growth 48h: inhibits P. falciparum growth in the first generation, 48 h; P. falciparum luciferase growth in erythrocytes, 48 h; Potency, µM (highest dose often 28.7 µM), without a hit: at the highest dose activity change, negative = inhibition, actives largely listed as inhibitors; hit rate 5.9% among 310,000
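Cell-based growth assay: transgenic P. falciparum expressing firefly luciferase, cultured in red cells within RPMI 1640 containing 0.5% w/v Albumax, 24 mM bicarbonate and gentamycin. A drop in luciferase activity indicates inhibition.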
Pf growth 96h: P. falciparum growth inhibition at 96 hours; Potency, µM (doses to about 28.7 µM), inactives show at the highest dose activity change, negative = inhibition, most hits filed as inhibitors; hit rate 6.9% among 320,000; AID 504834; P. falciparum luciferase reporter growth, 96 h
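Plates of compound plus infected erythrocytes (2% hematocrit, 0.05% parasitemia final) incubate 96 hours, 37 C, 5% CO2. Detection reagent added; reduced luminescence from the parasites' luciferase reporter flags inhibition.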
AMA1-RON2 inh: inhibitors of Plasmodium falciparum AMA1-RON2 interaction | AlphaScreen AMA1-biotinylated RON2 peptide binding | Potency, µM (top dose mostly 58.2 µM), inactives show top-dose activity change, negative = inhibition, usual class: inhibitors | hit rate 0.2% among 360,000 | AID 720542;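 note: 0% = vehicle wells and -100% = peptide control; nearly all actives have a fitted effect of over 45% in size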
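AMA1 (3D7) with his tag at 25 nM final met compounds first, then biotinylated RON2 peptide at 25 nM; detection used donor plus acceptor beads, 10 µg/mL apiece, read by AlphaScreen after 30 min at room temperature.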
* marks the source's active call; other numbers are inactive results; ? = inconclusive; nt = no result given. Most compounds without a hit are left out; they make up all but 11% or so of the library. Calls come from the whole dose curve; as a rule, active = well fitted curve in the direction sought with a large enough effect; inconclusive = small, poorly fitted or top-dose-only effect, or another doubt; inactive = no such curve, though single readings can be large; an effect the other way counts as inactive or inconclusive. Unless noted, % is set by controls: 0 for no effect and ±100 for the full control effect; potency is the fitted concentration of half-maximal effect.

SMILES	HCV inhibitor	Pf growth 48h	Pf growth 96h	AMA1-RON2 inh
O=C(CC(c1ccccc1)c1ccccc1)Nc1ccc(O)cc1	-3%	-4%	-20%	0%
COc1ccc(Cn2nnc(C(=O)Nc3ccc(F)cc3)c2N)cc1	-7%	16%	1.9µM*	11%
COC(=O)C1=C(c2ccc(-c3ccccc3)c(F)c2)C[C@@H]2CC[C@H]1N2C(=O)N1CCc2cc(OC)c(OC)cc2C1	?	5.9µM*	?	-25%
O=C(Cc1ccc(-n2cccc2)cc1)N1CCN(c2ccccc2F)CC1	1%	19%	12µM*	?
Cc1ccn2cc(-c3cccc(S(=O)(=O)N4CCCC4)c3)nc2c1	11µM*	9%	15%	-5%
O=S(=O)(c1ccc(Cl)c(NC(=S)N/N=C/c2c(F)cccc2F)c1)N1CCOCC1	5%	4%	?	36%
C[C@H](NC(=O)c1nc[nH]c1C(=O)NCCCCCNC(=O)OC(C)(C)C)c1ccccc1	?	10µM*	5.2µM*	104%
Cc1ccc(C(O)CN2C3=NCCCN3c3ccccc32)cc1 (centres undefined)	?	?	4.1µM*	3%
Cn1c(SCc2cccc(F)c2)nnc1-c1ccncc1	15%	?	?	1%
Cc1cccc(N2CCN(C(=O)COc3cccc4c3OC(C)(C)C4)CC2)c1C	?	?	?	-11%
Cc1cccc2nc(-c3ccccc3)nc(N[C@@H](CO)c3ccccc3)c12	?	13µM*	13µM*	-14%
COc1cccc(N2C(=O)CN(Cc3ccc(OC)c(OC)c3)C2=S)c1	-21%	1.5µM*	?	-7%
CCCNC(=O)c1cc(S(=O)(=O)N2CCCCC2)ccc1N1CCOCC1	32%	?	-8%	-3%
COc1ccc(-c2cc(-c3cc(C)ccc3O)[nH]n2)cc1	3.5µM*	?	?	53%
C=CCN(CC(O)c1cccc([N+](=O)[O-])c1)C(C)CCc1ccccc1 (centres undefined)	7%	1.5µM*	?	-28%
COCC(=O)Nc1cc(C(=O)NCCc2ccccc2)ccc1Cl	18%	227%	219%	0%
CC(=O)Nc1ccc(NC(=O)c2c(C)nn(Cc3ccccc3)c2Cl)cc1	5%	6%	-28%	14%
COc1ccc(C(=O)C2CCCN(Cc3c(O)cccc3OC)C2)cc1OC (centres undefined)	-17%	?	?	3%
CC(C)CCOP(=O)(c1ccc(N(C)C)cc1)C(O)c1ccc(Cl)cc1Cl (centres undefined)	-28%	9.3µM*	9.3µM*	-18%
O=C(CNc1cccc2ccccc12)N/N=C/c1ccc(OC(=O)/C=C/c2ccco2)cc1	-6%	?	-7%	-11%
COc1ccc(C(C)(NC(C)=O)c2nc(-c3cccc4cccnc34)cs2)cc1 (centres undefined)	nt	nt	nt	0%
COc1ccc(C(=O)C2CCCN(Cc3cccc(C)n3)C2)c(OC)c1 (centres undefined)	?	1.5µM*	1µM*	13%
COC(=O)C1=C(c2ccc(-c3ccccc3)c(F)c2)C[C@@H]2CC[C@H]1N2C(=O)NC1Cc2ccccc2C1	?	9.3µM*	?	-7%
COc1ccc(OC)c(-n2c(-c3ccc(S(C)(=O)=O)cc3)cc(C=O)c2C)c1	10%	12µM*	?	-7%
CC(C)CCCC(C)C1CC(=O)C2=C3CCC4CC(O)CCC4(C)C3CCC21C (centres undefined)	nt	-22%	?	nt
SMILES	HCV inhibitor	Pf growth 48h	Pf growth 96h	AMA1-RON2 inh
C=C(C)COc1ccc(-c2nc(N)ncc2-c2ccc(OC)cc2)c(O)c1	?	?	-6%	nt
O=C(Nc1ccccn1)c1ccc(S(=O)(=O)N2CCCC2)cc1	-3%	34%	33%	3%
Cc1cc(C(=O)CSc2cccc[n+]2[O-])c(C)n1-c1ccc(Br)cc1	nt	17%	6.6µM*	nt
O=C(Nc1ccccc1O)c1csc2c1CCCC2	?	?	30%	-6%
Oc1ccc(Nc2nc(-c3ccccc3O)nc3ccccc23)cc1	11µM*	-15%	?	0%
CCOC(=O)C1=NN(C(C)=O)C2C(=O)N(CC)C(=O)C12 (centres undefined)	11%	2%	9%	-3%
CCNC(=O)C1CCCN(C(=O)Cc2cccs2)CC1 (centres undefined)	nt	nt	nt	-10%
CN(C)CCCNCCCNC(=O)/C(=N\O)c1ccccn1	7%	-7%	-2%	53%
N#CC1(C#N)[C@@H](C(=O)C23CC4CC(CC(C4)C2)C3)C12CCOCC2	9%	4%	27%	13%
Cc1cc(N2CCC(C)CC2)nc(SCC(=O)c2ccccc2)n1	?	?	?	-4%
S=C(Nc1ccccc1)N1CCC(Cc2ccccc2)CC1	?	?	?	6%
O=C(C1CCCN(S(=O)(=O)c2cccc3nonc23)C1)N1CCN(c2cccc(Cl)c2)CC1 (centres undefined)	7.9µM*	nt	7.4µM*	-2%
COc1ccc(C(=O)CN2CCOCC2)cc1F	23%	34%	0.66µM*	20%
Nc1ncc(-c2ccccc2)c(-c2ccc(OCc3ccccc3)cc2O)n1	1.8µM*	12µM*	?	-10%
Cc1cccc(N2C(=O)C(CC(=O)Nc3cccc(F)c3)N(CCc3ccncc3)C2=O)c1 (centres undefined)	10%	-21%	12%	1%
O=C(/C=C/c1ccc(S(=O)(=O)N2CCOCC2)cc1)N1CCN(c2ccc(F)cc2)CC1	-16%	7.4µM*	?	0%
CC(NC(=O)Nc1nnc(C(F)(F)F)s1)(C(F)(F)F)C(F)(F)F	2.8µM*	3.3µM*	5%	2%
COCCCNC(=O)c1c(N)n(-c2ccc(S(N)(=O)=O)cc2)c2nc3ccccc3nc12	-18%	-8%	43%	5%
CCCCNC(=O)CCNS(=O)(=O)c1ccc(Br)cc1	4%	21%	15%	0%
NC(=O)CC(NSc1ccccc1[N+](=O)[O-])C(=O)O (centres undefined)	34%	4%	0%	28%
CC(=O)n1cc(N(C(=O)CCl)c2ccc([N+](=O)[O-])cc2)c2ccccc21	7.1µM*	3.7µM*	?	-2%
Cc1ccc(S(=O)(=O)N2CCOCC2)cc1C(=O)Nc1ccccc1N1CCOCC1	15%	-14%	-29%	3%
O=C1C=C(c2ccc(C(=O)O)c(Cl)c2)C[C@@H](c2ccc3c(c2)OCO3)C1	13%	nt	nt	-18%
O=C(Oc1coc(CSc2ncccn2)cc1=O)c1ccccc1[N+](=O)[O-]	8%	20%	-37%	1%
CCOC(=O)[C@H](CCc1ccccc1)N[C@@H](C)C(=O)N1C(C(=O)O)C[C@@H]2CCC[C@@H]21 (some centres undefined)	1%	-9%	15%	-2%
Cc1ccc(C)c(N(CC(=O)NC2CCCC2)C(=O)CCC(=O)Nc2nccs2)c1	-29%	-29%	?	-10%
COc1ccc(/C=C(/NC(=O)c2ccc(Br)o2)C(=O)Nc2cccc(C(=O)O)c2)cc1	nt	nt	nt	-1%
Cc1cc(C)nc(Nc2ccc(N3CCCC3)cc2)n1	-5%	?	nt	32µM*
